Reference: PubChem BioAssay AID1878 (Sanford-Burnham Center for Chemical Genomics, 2009)
In all, about 1,000 compounds went through this assay and about 200 (20%) were called active. A selection follows. Potency and affinity values are given separately. Unmarked numbers belong to inactive results. Rule as the data show it: active = inhibition above about 55%; inactive = the rest.

These compounds were tested against Dual specificity protein phosphatase 3 (Homo sapiens) (UniProt P51452) (assay: VHR1 phosphatase inhibitors, biochemical (AID 1878)). Settings: recombinant VHR phosphatase, fluorogenic substrate; at 13.3 µM; hits give high values.
Dual specificity protein phosphatase 3 (Homo sapiens), sequence (P51452 whole entry, looked up): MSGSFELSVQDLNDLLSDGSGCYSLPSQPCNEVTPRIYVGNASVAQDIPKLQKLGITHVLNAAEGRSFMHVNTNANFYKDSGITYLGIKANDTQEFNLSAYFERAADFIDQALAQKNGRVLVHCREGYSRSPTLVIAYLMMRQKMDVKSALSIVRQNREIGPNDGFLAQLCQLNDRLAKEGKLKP
`CCCn1c(C(O)c2ccc(OC)c(OC)c2)nc2ccccc21` (stereo not given) was tested, and the inhibition was 7%. In the case of `CN1CCC(N(C)S(=O)(=O)c2ccc(Cl)cc2)CC1`, the inhibition is reported as -9.6%. For `Cc1ccc(CNS(=O)(=O)c2c(C)[nH]c(=O)[nH]c2=O)cc1`, the inhibition was -4.8%. `CCn1cc(CCC(=O)NCCN2CCOCC2)c2ccccc21` was tested, and the inhibition was -13.7%. Work on `CCOC(=O)c1ccc(NC(=O)CCS(=O)(=O)Cc2ccccc2)cc1` yielded an inhibition of 11.4%. For `Cc1nc(C(C)NC(=O)c2ccc(OC3CCN(Cc4ccccn4)CC3)cc2)c(C)s1` (stereo not given), the inhibition was -8.5%. Work on `CC(C)c1ccc(NC(=O)N2CCN(S(=O)(=O)c3ccccc3)CC2)cc1` yielded an inhibition of 0%. For `Cc1ccc(Cn2c(N3CCNCC3)nc3c2c(=O)[nH]c(=O)n3C)cc1`, the inhibition was 3.7%. In the case of `Cc1cc(-c2ccc(C)c(S(=O)(=O)NCCCN(Cc3ccccc3)C(C)C)c2)on1`, the inhibition is reported as 3.1%. For `Nc1nc(-c2cc(O)ccc2[N+](=O)[O-])cc(-c2ccccc2)c1[N+](=O)[O-]`, the inhibition was 80.5% (active). In the case of `Cc1cc(N2CCN(c3ncccn3)CC2)nc2c(C)cccc12`, the inhibition is reported as 3.7%. `Cn1c(=O)c2c(ncn2CCOc2ccc(F)cc2)n(C)c1=O` gave an inhibition of -6.4%. Compound `COc1ccc(N(C(=O)c2snc(C(N)=O)c2N)C(C(=O)NC2CCCC2)c2ccc(F)cc2)c(OC)c1` (stereo not given) has an inhibition of -0.8%. Compound `Cc1ccc(NC(=O)NCCN2CCCCC2)cc1C` has an inhibition of -2%. With `CC(C)C[C@H](NC(=O)C1CC(=O)N(c2ccc3c(c2)OCO3)C1)C(=O)NC1CCCC1` (stereo not given in full) the inhibition was -5%. In the case of `Cc1ccccc1NC(=O)CN1C(=O)S/C(=C\c2ccc(-c3cc(C(=O)O)ccc3C)o2)C1=O`, the inhibition is reported as 67.4% (active). For `Cc1ccc(N=C2C(=O)Nc3c(C)cccc32)cc1`, the inhibition was -18.2%. Work on `CCOCCn1cnc2sc(C(=O)NCCCN3CCOCC3)c(C)c2c1=O` yielded an inhibition of 9.7%. With `O=C(CCCN1C(=O)C(c2ccccc2)Oc2cccnc21)Nc1ccccc1Cl` (stereo not given) the inhibition was 4.6%. With `O=C(Cn1c(=O)c2cccn2c2ccccc21)NCCCN1CCCCC1` the inhibition was 2%. `COc1ccccc1N1CCN(C2CCCN(C(=O)CCc3cnccn3)C2)CC1` (stereo not given) gave an inhibition of -1.8%. For `O=C(O)C1Nc2c(Cl)cc(Cl)cc2C2C=CCC12` (stereo not given), the inhibition was 89.8% (active). For `CCOc1c(Br)cc(C(=O)N2CCCN(C)CC2)cc1OC`, the inhibition was 2.9%. `COc1ccc(OC)c(NC(=O)CCN2CCN(c3ccccc3OC)CC2)c1` was tested, and the inhibition was 6.9%. `CCCc1c(C(=O)N/N=C(\C)CCc2ccccc2)nnn1-c1nonc1N` was tested, and the inhibition was 1.7%. In the case of `COc1cc(CNc2ccc(N3CCOCC3)cc2)ccc1OCC(=O)NC(C)(C)C`, the inhibition is reported as 2.1%. `CCN(CC)c1ccc(NS(=O)(=O)c2ccc(-c3ccc(=O)[nH]n3)o2)c(C)c1` showed an inhibition of -2.9%. Compound `Cc1ccc2cc(CN(CC3CCCO3)C(=O)c3cccs3)c(=O)[nH]c2c1` (stereo not given) has an inhibition of -11.2%. With `O=C(Cn1c(=O)c2c3c(sc2n(Cc2ccccc2)c1=O)CCCC3)NCCO` the inhibition was -0.2%. `Cn1c(=O)[nH]c(=O)c2c1[nH]c(=S)n2CCCc1ccccc1` gave an inhibition of 2.5%. Work on `CCOc1ccc(CCNC(=O)CS(=O)Cc2nc(-c3ccc(OC)c(OC)c3)oc2C)cc1OCC` (stereo not given) yielded an inhibition of 8.4%. Compound `COc1ccc(C2NN=C(c3ccc(C)cc3)S2)cc1` (stereo not given) has an inhibition of -9.5%. `COc1ccc(-c2nn(CCC#N)cc2C(=O)Nc2ccccc2Cl)cc1` showed an inhibition of 2.2%. `Cc1oc(-c2ccc(Cl)cc2)nc1CS(=O)CC(=O)NCCN1CCCCCC1` (stereo not given) gave an inhibition of -27.9%. In the case of `Cn1cc(CN2CCCCC2C(=O)Nc2ccc(-n3cccn3)cc2)cn1` (stereo not given), the inhibition is reported as 10.3%. Compound `CN1CCCN(C(=O)c2cccc(Cl)c2)CC1` has an inhibition of -8.6%. In the case of `COc1nc(Nc2nc3ccccc3c(=O)[nH]2)nc2ccc(C)cc12`, the inhibition is reported as 89.8% (active). With `Cc1ccc(-c2nnn3c2nc(NCCc2ccc(S(N)(=O)=O)cc2)c2ccccc23)cc1` the inhibition was 98.7% (active). Work on `CCOc1cc2[nH]c(=S)n(Cc3ccc(C(=O)NCCCOC)cc3)c(=O)c2cc1OCC` yielded an inhibition of 11.5%. `COc1ccc(NC(=O)Cc2nnc(SCC(=O)NC3CCCC3)n2C)cc1` was tested, and the inhibition was -4.1%. With `COc1cc(OC)cc(C(=O)NN(CCC#N)C2=NS(=O)(=O)c3ccccc32)c1` the inhibition was 15.9%. For `Cc1nc2sccn2c(=O)c1S(=O)(=O)Nc1ccc(N2CCN(S(C)(=O)=O)CC2)cc1`, the inhibition was -12.5%. Work on `O=C(Nc1ccc(C(=O)N2CCN(c3ccc(F)cc3)CC2)cc1)C1=CSCCO1` yielded an inhibition of 4.8%. Work on `CC(C)(C)c1ccc(O)c(N=Cc2c(O)ccc3ccccc23)c1` yielded an inhibition of -0.4%. With `CN1CC(=O)N2Cc3[nH]c4ccccc4c3C[C@H]2C1=O` the inhibition was 11.2%. `O=C(Cn1cnc2c(oc3nc4c(cc32)CCCC4)c1=O)Nc1cccc(Cl)c1` was tested, and the inhibition was 37.7%. For `COc1ccc(Nc2nc(-c3sc(C)nc3C)cs2)c(OC)c1`, the inhibition was 23%. `COC(=O)c1ccc(CN2CCCC(CNC(=O)Cc3ccc(OC)cc3)C2)cc1` (stereo not given) showed an inhibition of -1%. `O=C(CN1CCN(c2ccc(O)cc2)CC1)N1CCc2ccccc21` showed an inhibition of -16.5%. For `O=C(COC(=O)CNC(=O)c1ccc(Cl)cc1Cl)Nc1ccc(N2CCOCC2)cc1`, the inhibition was 1.8%. Work on `COc1cc(CCC(=O)NCc2ccc3c(c2)OCO3)cc(OC)c1OC` yielded an inhibition of 0.3%. Compound `O=C(Cn1c2ccccc2c2nc3n(c(=O)c21)CCS3)N1CCCC1` has an inhibition of -3.8%. `O=[N+]([O-])c1cccc(S(=O)(=O)N2CCN(c3ccccn3)CC2)c1` was tested, and the inhibition was -9.5%. With `C=CCNC(=O)N1c2ccccc2Sc2ccccc21` the inhibition was 26.2%. `Cn1c(C(=O)N[C@@H](Cc2ccccc2)C(=O)O)cc2cc(Cl)ccc21` showed an inhibition of 3.5%. `Cc1cc(Cl)cc(Cl)c1OCCN1CCCC1` showed an inhibition of -2.7%. For `COc1ccc2c(c1)C(=NNC(=O)c1ccccn1)c1cc(OC)ccc1-2`, the inhibition was 99.3% (active). `COc1ccc(C(=O)C2CCCN(C(=O)c3cccc(N(C)C)c3)C2)cc1OC` (stereo not given) was tested, and the inhibition was 16.4%. For `O=C(Nc1ccccc1-c1nnn(CC(=O)N2CCOCC2)n1)c1ccc(F)cc1`, the inhibition was -1.6%. `CCOC(=O)C1(CCOc2ccccc2)CCN(CC(O)CO)CC1` (stereo not given) showed an inhibition of -7.8%.
